Source: PubChem BioAssay (National Center for Advancing Translational Sciences (NCATS))
TDP1 inh = blocks human tyrosyl-DNA phosphodiesterase 1 | recombinant TDP1, AlphaScreen DNA substrate cleavage | Potency, µM (series often up to 130 µM), usual class: inhibitors | Q9NUW8 | AID 485290 | hit rate 0.28% among 350,000; further: nearly all actives have a fitted effect of over 40% in size
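Recombinant human Tdp1 (E. coli-expressed, 1 nM final) preincubated with compounds 15 min at room temperature, then 5'-biotin/3'-phosphotyrosine-FITC DNA substrate (15 nM final) added for 5 min. AlphaScreen beads (10 ug/ml final) added 10 min; cleavage lowers signal.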
DT40 TDP1 no CPT = qHTS for Inhibitors of human tyrosyl-DNA phosphodiesterase 1 (TDP1): qHTS in cells in absence of CPT | AID 686978, 2013 | hit rate 15% among 420,000 | Potency, µM (top dose mostly 46.2 µM), usual class: inhibitors | DT40 Tdp1-/- hTDP1 cells, no CPT, ATP luminescence, 48 h; further: nearly all actives have a fitted effect of over 55% in size
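Chicken DT40 Tdp1-/- cells complemented with human TDP1, screened without camptothecin (DMSO vehicle only), 400 cells/well. Compounds pin-transferred, cells incubated at 37 °C for at least 48 hr. Growth read as ATP-dependent luminescence (CellTiter-Glo, 30 min at RT).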
IL-1B inflam inh = inflammasome signaling inhibition, IL-1 beta readout; THP-1 LPS/ATP IL-1B secretion, AlphaLISA, 16 h; hits give low values; activity change, % at 57.5 µM; hit rate 4.7% among 360,000; in the data active means activity change below about -50%; inconclusive means mostly about -30% to -49%
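THP-1 cells pretreated 1 hr with compounds (up to 57.5 uM final), then stimulated with LPS (250 ng/mL final) plus ATP (1.25 mM final); secreted IL-1B measured by AlphaLISA after 16 hr, decreased signal indicating inhibition.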
Six1-Eya2 blk = blocks human Six1 binding to Eya2; hit rate 0.56% among 360,000; AlphaScreen GST-Six1/His-Eya2 binding, biochemical; hits give low values; activity change, % (no concentration beside the values); in the data active means activity change below about -65%; inconclusive means mostly about -30% to -63%
Target sequence (O00167 whole entry, looked up): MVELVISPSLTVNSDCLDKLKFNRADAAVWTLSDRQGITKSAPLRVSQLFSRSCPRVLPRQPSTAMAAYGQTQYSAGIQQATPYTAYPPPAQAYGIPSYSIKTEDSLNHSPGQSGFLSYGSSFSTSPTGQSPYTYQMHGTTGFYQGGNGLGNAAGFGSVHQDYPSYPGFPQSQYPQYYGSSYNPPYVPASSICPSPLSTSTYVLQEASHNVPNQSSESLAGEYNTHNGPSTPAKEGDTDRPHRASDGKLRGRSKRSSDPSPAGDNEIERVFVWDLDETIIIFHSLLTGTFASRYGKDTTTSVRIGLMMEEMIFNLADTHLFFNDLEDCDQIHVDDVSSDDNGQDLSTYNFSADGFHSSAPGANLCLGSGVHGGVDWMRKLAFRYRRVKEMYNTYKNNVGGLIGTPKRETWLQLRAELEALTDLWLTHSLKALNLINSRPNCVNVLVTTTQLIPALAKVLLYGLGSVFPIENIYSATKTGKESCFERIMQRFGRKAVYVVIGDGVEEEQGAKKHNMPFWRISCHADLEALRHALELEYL
Target sequence (Q15475 whole entry, looked up): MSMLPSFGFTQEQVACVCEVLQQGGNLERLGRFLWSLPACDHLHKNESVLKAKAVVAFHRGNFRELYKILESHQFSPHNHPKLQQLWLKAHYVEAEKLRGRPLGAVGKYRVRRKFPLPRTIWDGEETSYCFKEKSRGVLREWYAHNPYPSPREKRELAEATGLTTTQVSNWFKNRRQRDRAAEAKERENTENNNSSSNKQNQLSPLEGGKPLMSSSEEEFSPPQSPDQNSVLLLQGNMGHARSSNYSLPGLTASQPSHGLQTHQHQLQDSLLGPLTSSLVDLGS
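GST-Six1 + His-Eya2 (5X stock: 250/500 nM); Tris pH 8.0, 300 mM NaCl, 0.05% BSA, 0.02% Tween 20; GSH donor/Ni acceptor beads; 1 h 37 °C dark; AlphaScreen readout.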
TDP1 cell CPT = growth inhibition of DT40 Tdp1-/-;hTDP1 cells with camptothecin (screen for TDP1 inhibitors); chicken DT40 Tdp1-/-;hTDP1 cells + 20 nM CPT, ATP luminescence, 48 h; Potency, µM (highest dose often 46.2 µM), actives largely listed as inhibitors; hit rate 12% among 420,000; further: nearly all actives have a fitted effect of over 55% in size
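Chicken DT40 Tdp1-/- cells stably complemented with human TDP1 were seeded at 400 cells/well in medium containing 20 nM camptothecin, exposed to pin-transferred compounds, and grown at 37 °C for at least 48 hr. Viability was read as ATP luminescence.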
CtBP-E1A inh = blocks the CtBP interaction with E1A. hit rate 0.49% among 340,000. activity change, % (no concentration beside the values). AlphaScreen GST-E1A/His-CtBP binding, 1536-well; hits give low values; in the data active means activity change below about -65%; inconclusive means mostly about -30% to -63%
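Protein mix (5X: 125 nM each GST-E1A, His-CtBP) was incubated with pinned compound 2 h at 37 deg C in dark, in 50 mM Tris pH 8.0 buffer with 300 mM NaCl. Glutathione donor and nickel acceptor beads followed; AlphaScreen signal read after 1 h.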
Numbers stand for hits; – = inactive; ? = inconclusive; · = no result given; [ ] = remark or other dose. Rows were chosen to be rich in hits. Some 18% of all compounds tested hit in one or more screens of this group. Unless noted, the call rests on the fitted dose curve; in most records, active means well fitted curve in the direction sought with a large enough effect; inconclusive means small, poorly fitted or top-dose-only effect, or another doubt; inactive means no such curve, though single readings can be large; an effect the other way counts as inactive or inconclusive.

SMILES	TDP1 inh	DT40 TDP1 no CPT	IL-1B inflam inh	Six1-Eya2 blk	TDP1 cell CPT	CtBP-E1A inh
COC(=O)c1ccc(CO/N=C/c2ccc(OC)cc2)o1	–	–	–	–	–	–
COc1cccc(/C=N/NC(=O)c2ccc(=O)n(C)c2)c1O	–	6.5µM	–	-88	5.8µM	-87
Cc1ccc2c(c1)nnn2C1CCN(CC(=O)N(c2ccccc2)c2ccccc2)CC1	·	13µM	?	–	13µM	·
Cc1cc(C)n(CCCC(=O)O)n1	–	–	-67	–	–	–
O=C(NCCCO)c1cc2c(cn1)[nH]c1ccccc12	·	–	?	–	–	–
Cc1[nH]c2ccc(-c3n[nH]c(=S)n3Cc3ccccc3)cc2c1C	–	16µM	-57	?	23µM	–
CC1CCCCN1C(=O)CN1C(=O)CSc2ccc(S(=O)(=O)N3CCOCC3)cc21 (stereo not given)	–	–	–	–	–	–
CCOc1ccc(NC(=O)C2CCCCN2S(=O)(=O)c2ccccc2)cc1 (stereo not given)	–	?	–	–	?	–
O=C(Nc1ccc(-n2nncc2-c2ccccc2)cc1)c1ccccc1	–	–	·	·	–	·
O=C(CN1CCC(n2nnc3cc(F)ccc32)CC1)N1CCCc2ccccc21	–	?	–	–	?	–
CC(C)C(=O)Nc1cccc(COc2ccccc2CN(Cc2ccccc2)C(=O)OC(C)(C)C)c1	·	23µM	–	–	?	–
CSc1nncc(=O)[nH]1	–	23µM	–	–	?	–
Cc1nc2c(c(C)nn2C(C)(C)C)c(C)c1CCC(=O)Nc1ccc(Br)cc1Br	–	26µM	·	·	?	·
Cc1nc2c(C(=O)N3CCN(C)CC3)cnn2c(C)c1Cc1ccc(Cl)cc1	–	–	–	–	–	–
O=C(c1cccc(Cl)c1)N1CCC2(CC1)NCCc1[nH]cnc12	–	–	–	–	–	·
O=C(CNS(=O)(=O)c1ccccc1)NCC(=O)OCc1ccc(Br)cc1	–	?	–	–	21µM	·
CCOC(=O)c1csc(NC(=O)c2cccs2)n1	?	–	–	–	–	·
COc1cc(Cl)c(C)cc1NC(=O)C1CCN(c2nc3ccccc3n3cccc23)CC1	–	16µM	·	·	?	·
CN(CC(=O)Nc1cccc(F)c1)C(=O)c1ccccc1CCc1ccccc1	–	21µM	–	–	15µM	–
O=S(=O)(Nc1ccc(-c2ccc(N3CCCC3)nn2)cc1)c1ccc(Br)cc1	–	?	·	·	?	·
CCOCCCNC(=O)C(c1ccc(C)cc1)N(Cc1cccs1)C(=O)c1ccccc1O (stereo not given)	–	?	-108	–	–	–
O=C(NCC1CCCO1)c1cc(C(=O)C2CC2)c[nH]1 (stereo not given)	–	–	?	–	–	–
Cc1cc(OCC(=O)Nc2nnc(C3CC3)s2)ccc1Cl	·	?	–	–	–	–
CC(=O)N1CCN(C(=O)c2cc3c(s2)CCC(C)C3)CC1 (stereo not given)	–[0.505 µM]	–	–	–	–	–
COc1cc(C(=O)Nc2sc3c(c2C#N)CCCC3)c(Br)c(OC)c1OC	–[12.3 µM]	3.3µM	·	·	?	·
SMILES	TDP1 inh	DT40 TDP1 no CPT	IL-1B inflam inh	Six1-Eya2 blk	TDP1 cell CPT	CtBP-E1A inh
Cc1cccc(C)c1NC(=O)NNC(=O)c1cc(C(C)(C)C)nn1Cc1ccccc1	–	?	–	–	–	–
COc1ccccc1NC(=O)c1ccc(NC(=O)CN(C)Cc2ccccc2F)cc1	–	23.1µM	·	–	–	–
CC(=C/C(=O)O)/C(=C/c1ccccc1)C(=O)O	–	–	–	–	–	–
Cc1cccc(CN2C[C@]34CC[C@@H](C[C@@H]3S2(=O)=O)O4)c1	·	–	–	–	–	–
COc1ccc(C(C)(O)c2nc(-c3ccc(Cl)cc3)cs2)cc1 (stereo not given)	·	?	–	–	?	–
Cc1c(CN(C)C(=O)c2sc3cc(Cl)ccc3c2Cl)cnn1C	–	21µM	?	–	15µM	–
Cc1ccc(NC(=O)c2cc3c(Cl)nc4ccc(C)cc4c3s2)c(Cl)c1	–	?	·	·	–	·
Cc1ccc(C)c(N2CCN(CCCNC(=O)Cn3cc4c(n3)CCCCC4)CC2)c1	–	6.5µM	?	–	4.6µM	–
CCOc1cccc(-c2cc(C(=O)N3N=C(C)CC3(O)C(F)F)c3ccccc3n2)c1 (stereo not given)	–	?	-64	–	–	–
COC(=O)c1cnc(Nc2nc(C(N)Cc3ccc(Cl)cc3)cs2)nc1C(F)(F)F (stereo not given)	·	23µM	–	–	?	–
Cc1cc(C)c2nc(-c3ccccn3)cc(C(=O)n3cccn3)c2c1	–	18µM	–	–	?	–
CC(C)(C)OC(=O)C[C@@H]1C/C=C\C[C@H](CC(=O)N(CCO)Cc2ccccc2)C(=O)N[C@H](Cc2ccccc2)COC1=O	–	23µM	–	–	?	–
O=C(Nc1cccc(Cl)c1)Nc1nnc(CC2=CCCCC2)s1	–	18µM	–	–	4.6µM	–
Cc1ccc(Cc2c(-c3ccc(C#N)cc3)nc3c(C)cc(Br)cn23)cc1	·	?	–	–	?	–
CC(C)(C)C(=O)Nc1ccccc1C(=O)NCc1ccco1	–	–	–	–	–	–
CCOC(=O)c1cccc(N)c1	–	–	·	·	–	·
COc1ccccc1CNc1nc(NCCNC(C)=O)c2sccc2n1	·	?	–	–	?	–
O=C1OCCN1C(=O)[C@H]1[C@H](c2ccc(F)cc2)C(c2ccccc2)=NN1c1ccccc1	–	–	–	–	–	–
COc1ccc(C(C(=O)NC2CCCCC2)N(Cc2cccs2)C(=O)Cc2c[nH]c3ccccc23)cc1OC (stereo not given)	–	20.6µM	?	–	13µM	–
Cc1ccccc1C(=O)NC(=S)NCCC1=CCCCC1	–	?	–	–	–	–
CC(=O)NC(=S)Nc1sc2c(c1C#N)CCCCC2	–	?	-74	–	?	–
COc1ccccc1Nc1ncccc1C(=O)NCc1ccccc1	–	–	–	–	–	–
Cc1ccc(Cc2c(C(C)(C)C)nc3ccc(Br)cn23)cc1	·	?	–	–	?	–
O=C(CN(c1cccc(Br)c1)S(=O)(=O)c1ccccc1)N1CCc2ccccc2C1	–[12.3 µM]	14.6µM	·	·	14.6µM	·
O=C(NCCCn1ccnc1)/C(=C\c1cccnc1)NC(=O)c1cccc(Br)c1	–	–	–	–	–	–
N#CC1=C(N)Oc2c(ccc3cccnc23)C1c1ccccc1 (stereo not given)	–	4.11µM	–	–	5.17µM	?
CC1CCCCC12NC(=O)N(CC(=O)Nc1cccnc1Cl)C2=O (stereo not given)	–	–	–	–	–	–
CN(C)C=Nc1ccc2nc3c(cc2c1)[nH]c1ccccc13	·	12µM	–	–	?	·
Cc1ccc(NC2=C/C(=N\S(=O)(=O)c3cccs3)c3ccccc3C2=O)c(C)c1	–	2.6µM	-97	-84	2.6µM	-85
